Test results as given in PubChem BioAssay (NCATS).
Where “and” joins values, the source holds several entries; their conditions need not be identical. Equal values may be shown once. Records with an inconclusive call do not appear. Some compounds were tested as several samples or in several runs, with calls that do not always agree. Calls of active or inactive are those of the source. Unless noted, the call rests on the fitted dose curve; in most records, active means well fitted curve in the direction sought with a large enough effect; inconclusive means small, poorly fitted or top-dose-only effect, or another doubt; inactive means no such curve, though single readings can be large; an effect the other way counts as inactive or inconclusive. Starred links: 1 amine or outer side, 2 acyl side, 3 side chain; linkers in the order of their positions; H or OH if unused. Positions of bridges follow the written chain, without caps; N, C: chain ends. Non-standard residues stand in square brackets, D forms with d. Residues, ends and D or L forms follow the SMILES beside them. *: point of attachment. X4 = NC1=N[C@@H](O)C[C@H]([C@H](N[*:1])C(=O)[*:2])N1; ΔAla(3-NHCONH2) = NC(=O)NC=C(N)C(=O)O; β3hOrn = NCCC[C@H](N)CC(=O)*; Dap = NC[C@H](N)C(=O)O

Experiments:
[1] = target: Lysosomal acid glucosylceramidase (Homo sapiens) (UniProt P04062); assay: Glucocerebrosidase-p2 (AID 348; in the data active means potency below about 10 µM; further: potency means the concentration at half of the fitted maximal effect); conditions: purified GBA, blue fluorogenic substrate, 40 min
Outline: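 Normal human glucocerebrosidase (0.2 nM) with blue fluorogenic substrate (80 uM final) in citrate/phosphate pH 5.9 with 10mM sodium taurocholate, 0.01% tween-20; 40 min RT, NaOH/glycine stop; fluorescence Ex 365/Em 440; AC50 from a titration from 0.6 nM upwards.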

[2] = AP1 Signaling Pathway (AID 357; active means well fitted curve in either direction with a large enough effect, not every such curve was filed as active;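 further: ME-180 reporter cells stimulated with EGF at its EC50 level; on the % scale 0 is the no-effect control and ±100 the full control effect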); conditions: ME-180 AP-1-bla reporter, EGF-induced, beta-lactamase ratio, 5 h; at 7.69 µM (top of the series) unless noted
Outline: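 A ratiometric CCF4 readout (405 nm excitation; 460 and 530 nm emission) quantified AP-1-driven beta-lactamase in ME-180 cells after 5 h with compound and EC50 EGF; AC50 values were derived for activators and inhibitors.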

[3] = target: Cytochrome P450 1A2 (Homo sapiens) (UniProt P05177); assay: p450-cyp1a2 (AID 410; calls by dose curve; further: potency means the concentration at half of the fitted maximal effect;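 on activity change, negative = inhibition: -100% = full effect of reference inhibitor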)
Cytochrome P450 1A2 (Homo sapiens), sequence (P05177 whole entry, looked up): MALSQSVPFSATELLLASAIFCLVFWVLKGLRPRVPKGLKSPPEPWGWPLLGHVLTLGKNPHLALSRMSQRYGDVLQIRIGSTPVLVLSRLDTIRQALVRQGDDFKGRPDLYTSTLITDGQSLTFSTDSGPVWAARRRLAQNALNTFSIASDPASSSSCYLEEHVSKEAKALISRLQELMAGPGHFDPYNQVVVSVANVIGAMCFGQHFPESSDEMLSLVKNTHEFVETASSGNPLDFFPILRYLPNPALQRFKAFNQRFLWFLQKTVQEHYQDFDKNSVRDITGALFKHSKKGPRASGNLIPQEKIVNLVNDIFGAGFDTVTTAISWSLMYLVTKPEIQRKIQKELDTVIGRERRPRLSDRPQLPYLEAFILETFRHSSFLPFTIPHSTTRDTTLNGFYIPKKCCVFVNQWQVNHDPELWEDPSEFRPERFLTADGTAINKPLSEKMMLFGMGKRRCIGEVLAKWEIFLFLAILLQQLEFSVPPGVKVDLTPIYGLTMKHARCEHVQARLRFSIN
Outline: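 Read-out is luminescence from luciferin produced by CYP1A2 demethylation of Luciferin-ME (100uM, at Km). Detection reagent stopped the 60 min NADPH-dependent reaction; signals were normalized to 57 uM furafylline.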

[4] = NFAT Signaling Pathway (AID 444; active means well fitted curve in either direction with a large enough effect, not every such curve was filed as active;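 further: carbachol stimulus at about its EC50 of 1 µM final; on the % scale 0 is the no-effect control and ±100 the full control effect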); conditions: Jurkat NFAT-bla M1, carbachol, beta-lactamase ratio, 5 h; at 7.69 µM (top of the series) unless noted
Outline: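 Jurkat cells carrying an NFAT-driven β-lactamase reporter and co-transfected muscarinic M1 receptor were treated with compound plus carbachol (1 uM final, an EC50 level) for 5 h at 37 °C. CCF4 loading followed for 1 h at RT; 460/530 nm ratio gave %activity.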

[5] = Stat Signaling Pathway (AID 446; active means well fitted curve in either direction with a large enough effect, not every such curve was filed as active;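 further: ME-180 cervical cancer cells given 40 pM IL-6 alongside compound; SIE-controlled beta-lactamase reporter measured as 460/530 nm FRET emission ratio; on the % scale 0 is the no-effect control and ±100 the full control effect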); conditions: ME-180 (cervical carcinoma) SIE beta-lactamase reporter, IL-6 stimulated, 5 h; at 7.69 µM (top of the series) unless noted
Outline: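 Normalization used AC90 stimulation (300 pM IL-6) and AC90 inhibition (125 nM pan-JAK inhibitor at 40 pM IL-6). The underlying signal is SIE-driven beta-lactamase in ME-180 cells after 5 h IL-6 exposure with compound.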

[6] = target: Glucocorticoid receptor (Homo sapiens) (UniProt P04150); assay: GR-GFP Redistribution (AID 450;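 active means compounds whose dose series gives a full or clear partial fitted curve of increased nuclear translocation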; further: potency means the concentration at half of the fitted maximal effect); conditions: U2OS GR-GFP nuclear translocation, laser cytometry, 2 h
Glucocorticoid receptor (Homo sapiens), sequence (P04150 whole entry, looked up, the tested form may be a part): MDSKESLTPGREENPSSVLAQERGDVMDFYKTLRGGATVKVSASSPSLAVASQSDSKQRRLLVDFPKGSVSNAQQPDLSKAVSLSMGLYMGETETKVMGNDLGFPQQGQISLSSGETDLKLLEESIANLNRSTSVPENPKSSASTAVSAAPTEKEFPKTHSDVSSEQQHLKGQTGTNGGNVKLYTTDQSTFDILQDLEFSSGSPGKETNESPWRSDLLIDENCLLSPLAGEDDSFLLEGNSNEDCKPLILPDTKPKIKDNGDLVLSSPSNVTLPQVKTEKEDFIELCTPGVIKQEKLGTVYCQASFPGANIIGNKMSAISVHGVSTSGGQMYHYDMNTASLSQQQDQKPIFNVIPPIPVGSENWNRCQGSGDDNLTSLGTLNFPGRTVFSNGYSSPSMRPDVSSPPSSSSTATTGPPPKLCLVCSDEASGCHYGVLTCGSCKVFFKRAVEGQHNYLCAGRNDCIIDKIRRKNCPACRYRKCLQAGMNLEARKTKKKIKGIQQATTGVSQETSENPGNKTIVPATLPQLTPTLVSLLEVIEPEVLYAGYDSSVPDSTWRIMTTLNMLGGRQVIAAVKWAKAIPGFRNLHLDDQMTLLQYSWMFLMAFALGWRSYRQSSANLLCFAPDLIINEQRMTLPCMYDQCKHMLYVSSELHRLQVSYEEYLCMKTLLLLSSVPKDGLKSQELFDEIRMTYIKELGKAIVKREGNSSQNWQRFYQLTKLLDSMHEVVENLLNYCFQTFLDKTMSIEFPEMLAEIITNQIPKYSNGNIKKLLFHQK

[7] = target: Glucocorticoid receptor (Homo sapiens) (UniProt P04150); assay: GR-EFC Redistribution (AID 451; calls by dose curve; further: potency means the concentration at half of the fitted maximal effect); conditions: CHO-K1 GR-EFC translocation, beta-gal luminescence, 2 h
Outline: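 CHO-K1 cells stably expressing nuclear-localized β-gal enzyme acceptor and GR fused C-terminally to the enzyme donor fragment; ligand-driven nuclear translocation restores β-gal by complementation. Compounds titrated up to 46 uM final, 2 h at 37 °C; luminescence read.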

[8] = target: Mitogen-activated protein kinase 10 (Mus musculus) (UniProt Q61831); assay: JNK3 AlphaScreen Assay (AID 530; active means well fitted curve in either direction with a large enough effect, not every such curve was filed as active;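 further: kinase came from lysate of stimulated human HepG2 cells; signal reports phosphorylation of biotinylated GST-cJun 1-79 at Ser73 with 10 µM ATP; on the % scale 0 is the no-effect control and ±100 the full control effect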)
Outline: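 Biotinylated GST-cJun(1-79) served as substrate for JNK3 in HepG2 lysates stimulated with IL-1beta and TNF-alpha. ATP was 10 uM final, pH 7.6. Ser73 phosphorylation was quantified by AlphaScreen (680 nm excitation).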

[9] = target: Cytochrome P450 2C9 (Homo sapiens) (UniProt P11712); assay: qHTS Assay for Inhibitors and Substrates of Cytochrome P450 2C9 (AID 883); further: nearly all actives have a fitted effect of over 60% in size; further: potency means the concentration at half of the fitted maximal effect
Outline: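 Human CYP2C9 (10nM) hydroxylated Luciferin-H (100uM, at its KM) to luciferin in 25mM KPO4. Compound was preincubated 10 min at 37C, then NADPH regeneration started a 60 min reaction at 37C. Luminescence was read after detection reagent, normalized to 57uM sulphaphenazole.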

[10] = target: Cytochrome P450 3A4 (Homo sapiens) (UniProt P08684); assay: qHTS Assay for Inhibitors and Substrates of Cytochrome P450 3A4 (AID 884); further: potency means the concentration at half of the fitted maximal effect; nearly all actives have a fitted effect of over 50% in size
Cytochrome P450 3A4 (Homo sapiens), sequence (P08684 whole entry, looked up): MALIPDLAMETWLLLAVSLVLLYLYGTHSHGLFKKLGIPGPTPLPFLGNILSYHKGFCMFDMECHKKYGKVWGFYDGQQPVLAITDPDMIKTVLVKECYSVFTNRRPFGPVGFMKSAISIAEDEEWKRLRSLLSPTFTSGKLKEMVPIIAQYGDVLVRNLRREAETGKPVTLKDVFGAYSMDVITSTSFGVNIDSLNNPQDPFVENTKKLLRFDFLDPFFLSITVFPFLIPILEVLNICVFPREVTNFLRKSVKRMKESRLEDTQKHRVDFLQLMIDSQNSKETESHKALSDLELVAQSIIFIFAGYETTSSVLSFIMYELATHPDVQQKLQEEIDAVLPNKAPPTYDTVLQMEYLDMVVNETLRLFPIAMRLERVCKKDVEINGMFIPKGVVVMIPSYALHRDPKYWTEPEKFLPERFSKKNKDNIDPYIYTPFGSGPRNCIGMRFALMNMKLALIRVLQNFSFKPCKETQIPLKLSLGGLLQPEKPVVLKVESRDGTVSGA
Outline: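 Luminescent readout of luciferin produced by CYP3A4 (20 nM) dealkylation of Luciferin-PPXE, 25 uM (its KM). NADPH-driven reaction ran 60 min at RT after 10 min compound preincubation; data scaled to 57 uM ketoconazole as 100% inhibition.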

[11] = target: Cytochrome P450 3A4 (Homo sapiens) (UniProt P08684); assay: qHTS Assay for Activators of Cytochrome P450 3A4 (AID 885); further: nearly all actives have a fitted effect of over 65% in size
Outline: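 Human CYP3A4 dealkylates Luciferin-PPXE to luciferin, which luciferase detection converts to light. Substrate was at its KM (25uM), buffer 200mM KPO4, reaction 60 min at RT.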

[12] = target: Cytochrome P450 2D6 (Homo sapiens) (UniProt P10635); assay: qHTS Assay for Inhibitors and Substrates of Cytochrome P450 2D6 (AID 891); further: potency means the concentration at half of the fitted maximal effect; nearly all actives have a fitted effect of over 60% in size
Cytochrome P450 2D6 (Homo sapiens), sequence (P10635 whole entry, looked up): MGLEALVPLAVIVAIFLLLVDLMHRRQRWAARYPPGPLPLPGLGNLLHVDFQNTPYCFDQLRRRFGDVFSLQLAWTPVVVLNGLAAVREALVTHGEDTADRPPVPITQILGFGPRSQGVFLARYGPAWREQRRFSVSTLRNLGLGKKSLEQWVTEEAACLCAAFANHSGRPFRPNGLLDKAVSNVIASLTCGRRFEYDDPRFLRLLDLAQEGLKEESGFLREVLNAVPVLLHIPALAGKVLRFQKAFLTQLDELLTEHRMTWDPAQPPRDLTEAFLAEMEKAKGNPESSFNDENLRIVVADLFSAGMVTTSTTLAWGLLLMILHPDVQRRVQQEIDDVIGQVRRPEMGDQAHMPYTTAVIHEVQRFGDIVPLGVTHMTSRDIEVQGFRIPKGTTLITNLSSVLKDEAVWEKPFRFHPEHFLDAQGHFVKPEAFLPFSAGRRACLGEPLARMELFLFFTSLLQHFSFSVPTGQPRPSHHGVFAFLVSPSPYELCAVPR
Outline: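 Luminescent read-out of luciferin formed by 5 nM human CYP2D6 demethylating 30 uM Luciferin-ME EGE (Km level) over 60 min at room temperature after NADPH regeneration addition. Data normalized to full inhibition by 1.43 uM quinidine.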

[13] = target: Cytochrome P450 2C19 (Homo sapiens) (UniProt P33261); assay: qHTS Assay for Inhibitors and Substrates of Cytochrome P450 2C19 (AID 899); further: potency means the concentration at half of the fitted maximal effect; nearly all actives have a fitted effect of over 60% in size
Outline: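 Human CYP2C19 (5nM) with Luciferin-H EGE at 10uM (its KM) in 50mM KPO4 was preincubated with compound for 10 min at 37C. NADPH regeneration started a 60 min 37C reaction. Luciferin was read by luminescence, normalized to 57uM ketoconazole.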

[14] = Confirmation and Secondary Assay for Modulators of Hemoglobin Beta Chain Splicing at IVS2 654 locus (AID 910);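 further: per-well total GFP intensity by laser scanning cytometry after 2-day treatment; % of control where 0% means no effect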
Outline: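 HeLa cells stably carrying EGFP interrupted by mutant beta-globin IVS2-654 intron (CMV-driven) were treated with compound for 2 days at 37C; corrected splicing was scored as total peak GFP intensity per well (488 nm excitation, 500-520 nm emission).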

[15] = Confirmation and Secondary Assay for Modulators of Hemoglobin Beta Chain Splicing at IVS2 705 locus (AID 930);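 further: HeLa cells stably expressing the EGFP-705 splicing reporter; GFP fluorescence per well restored by corrected splicing of the IVS2-705 intron in EGFP; % of control where 0% means no effect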
Outline: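 Fluorescence gain (488 nm laser, 500-520 nm PMT) reflects restored correct splicing of a mutant IVS2-705 intron inside EGFP in stably transfected HeLa cells after 2-day compound treatment.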

[16] = qHTS Assay for Lipid Storage Modulators (AID 1519; calls by dose curve); conditions: Drosophila S3 cells, BODIPY lipid droplet/cell ratio, laser cytometry, cells loaded with oleic acid
Outline: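 Cells seeded at 5,000 per well were treated with compounds over a concentration series and loaded with oleic acid (400 uM, as added). Lipid droplet fluorescence (488 nm excitation, 500-530 nm channel) was read by laser-scanning cytometry and normalized to 20 uM Triacsin C.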

[17] = target: Rap guanine nucleotide exchange factor 3 (Homo sapiens) (UniProt O95398); assay: Confirmatory qHTS for antagonist of cAMP-regulated guanine nucleotide exchange factor 3 (EPAC1) (AID 1645880);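 further: plate controls were DMSO only for no effect and full effect of the ATA control for full effect; nearly all actives have a fitted effect of over 55% in size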
Rap guanine nucleotide exchange factor 3 (Homo sapiens), sequence (O95398 whole entry, looked up): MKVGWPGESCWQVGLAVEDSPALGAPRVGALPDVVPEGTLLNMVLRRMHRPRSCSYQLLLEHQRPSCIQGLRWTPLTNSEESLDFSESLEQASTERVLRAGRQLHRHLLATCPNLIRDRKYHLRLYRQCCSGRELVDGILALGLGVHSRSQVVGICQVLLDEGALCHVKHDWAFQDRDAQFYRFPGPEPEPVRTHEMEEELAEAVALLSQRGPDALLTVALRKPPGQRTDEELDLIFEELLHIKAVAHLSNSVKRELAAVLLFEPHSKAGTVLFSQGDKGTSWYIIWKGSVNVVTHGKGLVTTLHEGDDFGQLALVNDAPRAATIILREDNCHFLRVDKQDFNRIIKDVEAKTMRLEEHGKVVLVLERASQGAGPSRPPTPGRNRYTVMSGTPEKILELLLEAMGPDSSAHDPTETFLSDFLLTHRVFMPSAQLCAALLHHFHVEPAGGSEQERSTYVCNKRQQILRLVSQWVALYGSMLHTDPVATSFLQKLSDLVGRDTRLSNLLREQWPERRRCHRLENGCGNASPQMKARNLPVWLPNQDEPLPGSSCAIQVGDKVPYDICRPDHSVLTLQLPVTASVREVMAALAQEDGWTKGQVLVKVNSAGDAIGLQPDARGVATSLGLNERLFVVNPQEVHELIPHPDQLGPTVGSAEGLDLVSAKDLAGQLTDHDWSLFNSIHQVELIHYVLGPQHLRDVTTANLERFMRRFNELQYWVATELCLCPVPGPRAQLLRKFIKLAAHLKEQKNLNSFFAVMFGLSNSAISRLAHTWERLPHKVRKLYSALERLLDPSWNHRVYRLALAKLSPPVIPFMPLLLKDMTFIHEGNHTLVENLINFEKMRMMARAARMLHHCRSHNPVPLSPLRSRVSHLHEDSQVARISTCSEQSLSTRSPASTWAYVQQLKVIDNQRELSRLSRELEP
Outline: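 Released BODIPY-GDP fluoresces less than Rap1-bound BODIPY-GDP; the signal is followed at 480/540 nm at 5-min intervals over 30 min, after 5 min at room temperature. Reactions contain 100 nM EPAC1, 250 nM RAP1B-BODIPY-GDP and 50 uM GDP; results are normalized to ATA and DMSO.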

[18] = target: Rap guanine nucleotide exchange factor 3 (Homo sapiens) (UniProt O95398); assay: Confirmatory qHTS for agonist of cAMP-regulated guanine nucleotide exchange factor 3 (EPAC1) (AID 1645881);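 further: EPAC1 catalysed release of BODIPY-GDP from Rap1B seen as fluorescence loss; 100% = effect of cAMP agonist control; nearly all actives have a fitted effect of over 75% in size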
[19] = target: Rap guanine nucleotide exchange factor 4 (Homo sapiens) (UniProt Q8WZA2); assay: Confirmatory qHTS for agonist of cAMP-regulated guanine nucleotide exchange factor 4 (EPAC2) (AID 1645884);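 further: nucleotide exchange releases bodipy-GDP from Rap1 and this lowers its fluorescence; on the % scale 0 is the no-effect control and ±100 the full control effect; nearly all actives have a fitted effect of over 65% in size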
Rap guanine nucleotide exchange factor 4 (Homo sapiens), sequence (Q8WZA2 whole entry, looked up): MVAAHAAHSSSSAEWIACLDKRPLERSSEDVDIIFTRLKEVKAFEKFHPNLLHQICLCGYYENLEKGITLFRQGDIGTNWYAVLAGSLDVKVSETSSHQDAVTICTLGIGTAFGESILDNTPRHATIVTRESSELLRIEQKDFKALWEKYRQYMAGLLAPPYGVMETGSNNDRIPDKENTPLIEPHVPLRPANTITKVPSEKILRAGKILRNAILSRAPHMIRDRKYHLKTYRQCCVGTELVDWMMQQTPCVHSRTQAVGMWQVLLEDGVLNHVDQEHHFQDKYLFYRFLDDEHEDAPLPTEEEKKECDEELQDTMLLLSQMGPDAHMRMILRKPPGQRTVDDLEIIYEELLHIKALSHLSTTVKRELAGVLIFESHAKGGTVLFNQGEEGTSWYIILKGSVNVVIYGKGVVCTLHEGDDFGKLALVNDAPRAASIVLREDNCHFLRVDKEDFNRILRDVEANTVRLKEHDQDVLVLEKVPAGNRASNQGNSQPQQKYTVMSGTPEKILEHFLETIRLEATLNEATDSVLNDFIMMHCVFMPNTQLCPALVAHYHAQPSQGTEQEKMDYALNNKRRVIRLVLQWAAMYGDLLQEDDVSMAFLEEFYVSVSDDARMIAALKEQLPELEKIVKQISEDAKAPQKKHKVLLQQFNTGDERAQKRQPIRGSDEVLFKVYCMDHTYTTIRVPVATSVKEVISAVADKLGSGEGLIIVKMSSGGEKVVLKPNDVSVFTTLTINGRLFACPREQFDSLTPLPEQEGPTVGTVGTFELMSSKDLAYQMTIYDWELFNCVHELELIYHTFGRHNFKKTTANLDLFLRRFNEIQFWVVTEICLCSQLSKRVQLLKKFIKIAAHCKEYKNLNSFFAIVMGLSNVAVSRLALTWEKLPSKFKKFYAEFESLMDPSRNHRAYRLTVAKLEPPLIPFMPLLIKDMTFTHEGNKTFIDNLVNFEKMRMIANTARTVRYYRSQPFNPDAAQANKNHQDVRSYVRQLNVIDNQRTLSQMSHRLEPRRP

[20] = target: Rap guanine nucleotide exchange factor 4 (Homo sapiens) (UniProt Q8WZA2); assay: Confirmatory qHTS for antagonist of cAMP-regulated guanine nucleotide exchange factor 4 (EPAC2) (AID 1645885); further: nearly all actives have a fitted effect of over 25% in size; further: potency means the concentration at half of the fitted maximal effect
[21] = qHTS profiling of the MIPE4 collection as inhibitors of Plasmodium falciparum (3D7) proliferation (AID 743344; call rule not given here;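 further: scaled between DMSO vehicle wells and 0.29 µM artemisinin as full inhibition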); conditions: P. falciparum 3D7 in erythrocytes, SYBR Green DNA fluorescence, 72 h; at 5.51 µM (top of the series) unless noted
Outline: (§1)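 Parasite DNA was quantified by SYBR Green I fluorescence (ex 485, em 535 nm) after overnight lysis in saponin/Triton buffer at room temperature. Cultures at 0.3% parasitemia and 2.5% hematocrit were first exposed to compound for 72 h at 37 C; signals were normalised to artemisinin (0.29 uM) and vehicle wells.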

[22] = qHTS profiling of the MIPE4 collection as inhibitors of Plasmodium falciparum (DD2) proliferation (AID 743345; call rule not given here); conditions: P. falciparum Dd2 in erythrocytes, SYBR Green DNA, 72 h; at 5.51 µM (top of the series) unless noted
Outline: as §1

[23] = qHTS profiling of the MIPE4 collection as inhibitors of Plasmodium falciparum (DD2) proliferation (Rep 2) (AID 743346; call rule not given here); conditions: P. falciparum Dd2 in erythrocytes, SYBR Green DNA, 72 h; at 5.51 µM (top of the series) unless noted
Outline: as §1

[24] = qHTS profiling of the MIPE4 collection as inhibitors of Plasmodium falciparum (HB3) proliferation (AID 743347; call rule not given here;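 further: plate controls were DMSO vehicle wells for no effect and artemisinin wells for full effect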); conditions: P. falciparum HB3 in erythrocytes, SYBR Green DNA, 72 h; at 5.51 µM (top of the series) unless noted
Outline: as §1

[25] = Primary qHTS for small molecule stabilizers of the endoplasmic reticulum resident proteome: Secreted ER Calcium Modulated Protein (SERCaMP) assay (AID 1508630); further: on the % scale 0 is the no-effect control and ±100 the full control effect
Outline: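 The SH-SY5Y reporter protocol was run at 3 concentrations up to 38.3 uM (primary) or 11 concentrations (follow-up): 16 h compound, 100 nM thapsigargin for 4 h, then extracellular luciferase luminescence.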

[26] = target: 3',5'-cyclic-AMP phosphodiesterase 4B (Homo sapiens) (UniProt Q07343); assay: qHTS Assay for Inhibitors of PDE-IV (AID 607; active means well fitted activation curve with a large enough effect in the main read-out, with a control signal flat, not every such curve was filed as active; further: % of control where 0% means no effect)
3',5'-cyclic-AMP phosphodiesterase 4B (Homo sapiens), sequence (Q07343 whole entry, looked up): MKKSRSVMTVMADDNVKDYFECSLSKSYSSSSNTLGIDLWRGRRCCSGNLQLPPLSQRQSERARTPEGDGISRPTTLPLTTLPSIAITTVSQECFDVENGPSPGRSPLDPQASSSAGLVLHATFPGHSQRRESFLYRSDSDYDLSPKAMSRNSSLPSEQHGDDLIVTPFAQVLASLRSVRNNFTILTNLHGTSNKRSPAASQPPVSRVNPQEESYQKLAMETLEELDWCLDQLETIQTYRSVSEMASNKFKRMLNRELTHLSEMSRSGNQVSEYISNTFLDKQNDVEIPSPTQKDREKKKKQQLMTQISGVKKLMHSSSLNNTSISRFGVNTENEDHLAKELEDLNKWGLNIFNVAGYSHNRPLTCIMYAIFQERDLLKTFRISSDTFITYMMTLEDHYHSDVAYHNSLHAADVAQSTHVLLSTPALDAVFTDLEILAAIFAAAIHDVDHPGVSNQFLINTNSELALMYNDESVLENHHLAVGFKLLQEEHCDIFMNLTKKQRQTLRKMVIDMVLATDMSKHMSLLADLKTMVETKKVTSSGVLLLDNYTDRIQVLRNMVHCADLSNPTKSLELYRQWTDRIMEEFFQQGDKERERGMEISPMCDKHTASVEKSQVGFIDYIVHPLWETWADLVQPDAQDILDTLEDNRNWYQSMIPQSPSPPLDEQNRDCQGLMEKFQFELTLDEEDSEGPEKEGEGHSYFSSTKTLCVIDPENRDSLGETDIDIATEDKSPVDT
Outline: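 HEK293 ACTOne cells with CNG channel (1000/well), endogenous PDE4; membrane potential dye, compounds up to 22.9 uM final. Fluorescence Ex 535/Em 590; RO 20-1724 (100 uM final) as reference.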

[27] = target: Ubiquitin carboxyl-terminal hydrolase 1 (Homo sapiens) (UniProt O94782); assay: Inhibitors of USP1/UAF1: Pilot qHTS (AID 504865);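 further: rhodamine fluorescence freed from ubiquitin-rhodamine substrate followed over time; top concentration of the series differs between compounds; on the % scale 0 is the no-effect control and ±100 the full control effect; nearly all actives have a fitted effect of over 35% in size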
Outline: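 USP1/UAF1 complex (1nM) preincubated with compound 15 min at room temperature, then Ub-Rho substrate (150nM final) added. Fluorescence read kinetically at 480/540 nm, 6 reads every 60 seconds. Buffer: 50mM HEPES pH 7.8, 0.5mM EDTA, 0.1 mg/ml BSA, 1mM TCEP, 0.01% Tween-20.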

[28] = target: Rap guanine nucleotide exchange factor 3 (Homo sapiens) (UniProt O95398); assay: Counterscreen qHTS for antagonist of cAMP-regulated guanine nucleotide exchange factor 3 (EPAC1) (AID 1645888); further: % of control where 0% means no effect
Outline: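 Measured: fluorescence of BODIPY-GDP bound to Rap1B, which falls as exchange proceeds. Conditions include 50 uM competing GDP, 5 and 30 min reads, and a later cAMP challenge for antagonist detection.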

[29] = measured here: cell count channel max response
[30] = measured here: lipid channel max response

COc1ccc2[nH]cc(CCNc3ncnc4ccc(-c5ccccc5C#N)cc34)c2c1
-13.6%: max response [16, 29]
inactive: Potency [1] > 11.4 µM | activity change, negative = inhibition [2] -21.6% | activity change, negative = inhibition [4] 29.2% | activity, negative = inhibition [5] -19.5% | Potency [6] > 46 µM | Potency [7] > 46 µM | Potency [8] | Potency [11] | Potency [14] | outcome [15] | activity change, negative = inhibition ([16]; at 57.5 µM (top of the series)) 4.54% | Potency [17] | Potency [18] | Potency [19] | Potency [20]
-10.8%: max response [16, 30]
active: Potency [3] 3.98 µM | Potency [9] 0.316 µM | Potency [10] 2 µM | Potency [12] 7.94 µM | Potency [13] 2 µM

NCCC[C@H](N)CC(=O)N[C@H]1CNC(=O)[C@H]([C@H]2C[C@H](O)N=C(N)N2)NC(=O)C(=CNC(N)=O)NC(=O)[C@H](CO)NC(=O)[C@H](CO)NC1=O (β3hOrn-[Dap]SS[ΔAla(3-NHCONH2)][X4]; lactam 1-C)
inactive: outcome [25]
92.5%: parasite growth, % of control (lower = inhibition) [23]
71.8%: growth, % of control [24]
79.9%: parasite growth remaining, % of DMSO control (lower = more inhibition) [22]
66.2%: parasite growth, % of DMSO control [21]

CC[C@@]12CCCN3CCc4c(n(c5ccccc45)[C@](O)(C(=O)OC)C1)[C@H]32
4.14% and 0.607% and 6.95%: max response [16, 30]
active: Potency [12] 0.251 µM
inactive: activity change, negative = inhibition [2] 13.8% [at 17.2 µM] | Potency [3] | activity change, negative = inhibition [4] -8.76% [at 17.2 µM] and -13.1% [at 17.2 µM] | activity, negative = inhibition [5] 4.76% [at 17.2 µM] and 8.92% [at 17.2 µM] | Potency [6] > 20.6 µM and > 46 µM | Potency [7] > 20.6 µM and > 46 µM | Potency [8] | Potency [26] | Potency [9] | Potency [11] | activity change, negative = inhibition ([16]; at 25.7 µM (top of the series)) -1.27% and -2.91% | activity change, negative = inhibition ([16]; at 57.5 µM (top of the series)) 0.0973% | Potency [27]
5.49% and 0.925% and 3.19%: max response [16, 29]

CN(Cc1ccco1)c1ncnc2ccc(-c3ccc4c(c3)OCO4)cc12
-9.61%: max response [16, 29]
-5.56%: max response [16, 30]
inactive: Potency [1] > 11.4 µM | activity, negative = inhibition [5] -7.17% | Potency [6] > 46 µM | Potency [7] > 46 µM | Potency [8] | Potency [11] | Potency [14] | outcome [15] | activity change, negative = inhibition ([16]; at 57.5 µM (top of the series)) 2.26% | Potency [17] | Potency [18] | Potency [19] | outcome [28]
13.9 µM (active) and inactive: Potency [20]
active: Potency [3] 0.501 µM | Potency [10] 2.51 µM | Potency [12] 1.58 µM | Potency [13] 0.631 µM
